The test system of experiment [1] is Wnt5a (protein binding on small-molecule microarray). As to the kind of experiment: small molecules binding Wnt5a protein – biophysical, small-molecule microarray, 635/667 nm fluorescence, primary screen (AID 1142).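 Also: fluorescence read at 667 nm with signal to noise per printed feature.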 To be noted: 635 nm fluorescence, higher = more signal.
The nature of experiment [2]: ATP-based viability of Huh7 replicon cells – cell-based, CellTiter-Glo luminescence, basal, 48 h, cytotoxicity control for HCV replication inhibitor project, primary screen (AID 1143).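 Also: Huh7 hepatoma cells carrying a hepatitis C replication reporter with no stimulus; test concentration not given here.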 To be noted: higher = more signal, called active from +8 up or from −8 down.
Experiment [3] is described as follows: Pseudomonas biofilm growth suppression – PAO1 strain, BacTiter-Glo luminescence, LB-PBS, primary screen (AID 1144). To be noted: P. aeruginosa PAO1 biofilm, 12 h, higher = more signal.
A short description of experiment [4]: basal CRE-LacZ reporter activity in PC12 – cell-based, unstimulated, primary screen (AID 1145). To be noted: no forskolin, luminescence, 4.5 h, higher = more signal, called active from +8 up or from −8 down.
A short description of experiment [5]: forskolin-driven CRE-LacZ activity in PC12 – cell-based, CRE-LacZ reporter, forskolin-stimulated, primary screen (AID 1146).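 Also: PC12 cells with 6xCRE LacZ reporter stimulated by forskolin 10 µM; beta-galactosidase reporter signal reflecting CREB driven transcription.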 The conditions noted are these: luminescence, 4.5 h, higher = more signal, called active from +8 up or from −8 down.
Experiment [6] deals with Streptavidin (Streptomyces avidinii) (UniProt P22629). As to the kind of experiment: compounds binding control protein streptavidin – biophysical, small-molecule microarray, 635/667 nm fluorescence, artefact control for SMM compound annotation, primary screen (AID 1147).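 Also: signal reflects streptavidin binding to arrayed compounds as a control protein.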 To be noted: higher = more signal.
Experiment [7] in a line: probe aInhba binding on compound microarray – biochemical, small-molecule microarray, 635/667 nm fluorescence, primary screen (AID 1148).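 Also: score merges 667nm spot fluorescence with signal-to-noise for antibody binding to printed compounds.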 The conditions noted are these: higher = more signal.
In experiment [8] the target is Torsin-1A (Homo sapiens) (UniProt O14656). The experiment can be described thus: TOR1A wild-type binding on microarray – cell lysate, small-molecule microarray, lysate, 635/667 nm, primary screen (AID 1149). The conditions noted are these: COS7 hTOR1A-WT lysate, 635 nm fluorescence, higher = more signal.
Experiment [9] shares this target. As to the kind of experiment: torsin A mutant lysate binding on microarrays – cell lysate, small-molecule microarray, COS7 lysate, 635/667 nm fluorescence, primary screen (AID 1150).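 Also: score pools 667 nm emission and signal to noise measuring lysate protein binding.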 The conditions noted are these: COS7 hTOR1A mutant lysate, 635 nm fluorescence, higher = more signal.
Experiment [10] has as its system Sonic hedgehog protein (Shh). The experiment can be described thus: Sonic hedgehog microarray binding compounds – biochemical, small-molecule microarray, 635/667 nm fluorescence, primary screen (AID 1151).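 Also: Shh protein binding to compounds spotted on small-molecule microarray slides; score combines spot fluorescence intensity with signal-to-noise across triplicate slides.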 The conditions noted are these: 635 nm fluorescence, higher = more signal.
Experiment [11] is described as follows: optical density shifts of acrAB sulA E. coli – strain DRC41, OD650, 48 h, E. coli filamentation inducer project, primary screen (AID 1152).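 Also: E. coli MC1000 strain DRC41 lacking acrAB efflux pump and sulA.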 The conditions noted are these: higher = more signal, called active from +8 up or from −8 down.
Experiment [12] in a line: probe aLefty1 binding on compound microarray – biochemical, small-molecule microarray, 635/667 nm fluorescence, primary screen (AID 1153).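 Also: score merges spot fluorescence with signal-to-noise ratio from the scanned slide images.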 To be noted: higher = more signal.
Experiment [13] can be described thus: plasmodial surface anion channel blockers, osmotic lysis – cell-based, P. falciparum Indochina, OD700, 1 h, primary screen (AID 1154). To be noted: P. falciparum Indochina infected RBC osmotic lysis, higher = more signal, called active from +8 up or from −8 down.
Experiment [14] can be described thus: plasmodial surface anion channel blockers, osmotic lysis – cell-based, P. falciparum Indochina, OD700, 2 h, primary screen (AID 1155).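 Also: lysis reports solute entry through the parasite surface anion channel PSAC.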 To be noted: P. falciparum Indochina infected erythrocytes, higher = more signal, called active from +8 up or from −8 down.
Experiment [15] can be described thus: changes in parasitized red cell lysis, either direction – P. falciparum Indochina, OD700, 3 h, PSAC antagonist project, primary screen (AID 1156). The conditions noted are these: P. falciparum-infected erythrocytes, osmotic lysis, higher = more signal, called active from +8 up or from −8 down.
The nature of experiment [16]: plasmodial surface anion channel blockers, osmotic lysis – cell-based, P. falciparum Indochina, OD700, 18 h, primary screen (AID 1157). The conditions noted are these: P. falciparum Indochina infected erythrocytes, osmotic lysis OD700, 18 h; higher = more signal, called active from +8 up or from −8 down.
Experiment [17] is described as follows: S6 kinase pathway phospho-S6 level changes – cell-based, A549, cytoblot, luminescence, serum-stimulated, primary screen (AID 1158).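 Also: serum-stimulated A549 lung adenocarcinoma cells; signal is phosphorylated S6 detected by cytoblot immunostaining with HRP secondary.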 To be noted: 5 h, higher = more signal.
Experiment [18] concerns the target NADPH oxidase 2 (Homo sapiens) (UniProt P04839). As to the kind of experiment: compounds shifting NOX2 Amplex Red fluorescence – cell-based, HEK293-NOX2, PMA-stimulated, NOX inhibitor project, primary screen (AID 1159). Also: test concentration not given here. The conditions noted are these: 45 min, higher = more signal, called active from +8 up or from −8 down.
Experiment [19] concerns the target NADPH oxidase 4 (Homo sapiens) (UniProt Q9NPH5). The experiment can be described thus: compounds shifting NOX4 Amplex Red fluorescence – cell-based, HEK293-NOX4, tetracycline-induced, NOX inhibitor project, primary screen (AID 1160). The conditions noted are these: HEK293-NOX4, Amplex Red H2O2 fluorescence, 45 min; higher = more signal, called active from +8 up or from −8 down.

The target of experiment [20] is NADPH oxidase 5 (Homo sapiens) (UniProt Q96PH1). As to the kind of experiment: compounds shifting NOX5 Amplex Red fluorescence – cell-based, HEK293-NOX5, NOX inhibitor project, primary screen (AID 1161). The conditions noted are these: HEK293-NOX5, ionomycin, 45 min, higher = more signal.

Active and inactive are the calls of the source. Unless noted, no rule for the calls is given here.

Sequence of Streptavidin (Streptomyces avidinii) (P22629 whole entry, looked up): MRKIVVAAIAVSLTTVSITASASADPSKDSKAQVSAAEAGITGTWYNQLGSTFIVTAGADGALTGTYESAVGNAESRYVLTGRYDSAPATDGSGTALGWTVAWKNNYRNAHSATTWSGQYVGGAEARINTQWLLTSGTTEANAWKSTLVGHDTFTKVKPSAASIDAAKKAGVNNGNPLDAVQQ
Sequence of NADPH oxidase 2 (Homo sapiens) (P04839 whole entry, looked up): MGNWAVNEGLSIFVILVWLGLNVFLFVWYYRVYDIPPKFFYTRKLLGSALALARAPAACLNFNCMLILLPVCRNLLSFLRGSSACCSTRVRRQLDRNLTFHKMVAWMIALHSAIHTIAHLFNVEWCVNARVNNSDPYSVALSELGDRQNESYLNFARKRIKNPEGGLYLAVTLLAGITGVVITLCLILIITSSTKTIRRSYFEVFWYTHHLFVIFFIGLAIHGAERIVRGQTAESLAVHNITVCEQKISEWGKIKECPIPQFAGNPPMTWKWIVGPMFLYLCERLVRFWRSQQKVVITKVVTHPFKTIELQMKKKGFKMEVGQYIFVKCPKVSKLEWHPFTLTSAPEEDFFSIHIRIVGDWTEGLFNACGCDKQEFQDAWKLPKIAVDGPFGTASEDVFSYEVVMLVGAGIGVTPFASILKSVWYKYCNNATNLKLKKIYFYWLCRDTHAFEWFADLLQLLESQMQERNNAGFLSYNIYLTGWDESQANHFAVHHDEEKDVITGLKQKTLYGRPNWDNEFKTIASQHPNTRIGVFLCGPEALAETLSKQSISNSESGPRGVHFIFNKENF
Sequence of NADPH oxidase 4 (Homo sapiens) (Q9NPH5 whole entry, looked up): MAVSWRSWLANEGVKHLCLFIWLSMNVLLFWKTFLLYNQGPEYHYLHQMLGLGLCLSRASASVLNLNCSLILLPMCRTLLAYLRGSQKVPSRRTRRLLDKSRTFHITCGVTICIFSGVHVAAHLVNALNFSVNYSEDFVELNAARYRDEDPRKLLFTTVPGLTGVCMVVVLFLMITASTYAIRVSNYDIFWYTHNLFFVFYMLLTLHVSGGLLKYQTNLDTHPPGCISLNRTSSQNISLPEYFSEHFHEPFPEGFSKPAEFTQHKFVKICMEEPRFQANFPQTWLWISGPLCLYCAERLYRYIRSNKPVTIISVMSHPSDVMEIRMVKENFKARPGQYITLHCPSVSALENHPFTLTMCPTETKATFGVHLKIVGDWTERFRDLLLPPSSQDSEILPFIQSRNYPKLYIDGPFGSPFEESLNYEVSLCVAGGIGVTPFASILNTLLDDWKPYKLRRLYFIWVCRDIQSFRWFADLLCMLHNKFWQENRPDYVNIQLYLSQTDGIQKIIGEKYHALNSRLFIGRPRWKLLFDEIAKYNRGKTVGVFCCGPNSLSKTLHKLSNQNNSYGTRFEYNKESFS
Sequence of NADPH oxidase 5 (Homo sapiens) (Q96PH1 whole entry, looked up): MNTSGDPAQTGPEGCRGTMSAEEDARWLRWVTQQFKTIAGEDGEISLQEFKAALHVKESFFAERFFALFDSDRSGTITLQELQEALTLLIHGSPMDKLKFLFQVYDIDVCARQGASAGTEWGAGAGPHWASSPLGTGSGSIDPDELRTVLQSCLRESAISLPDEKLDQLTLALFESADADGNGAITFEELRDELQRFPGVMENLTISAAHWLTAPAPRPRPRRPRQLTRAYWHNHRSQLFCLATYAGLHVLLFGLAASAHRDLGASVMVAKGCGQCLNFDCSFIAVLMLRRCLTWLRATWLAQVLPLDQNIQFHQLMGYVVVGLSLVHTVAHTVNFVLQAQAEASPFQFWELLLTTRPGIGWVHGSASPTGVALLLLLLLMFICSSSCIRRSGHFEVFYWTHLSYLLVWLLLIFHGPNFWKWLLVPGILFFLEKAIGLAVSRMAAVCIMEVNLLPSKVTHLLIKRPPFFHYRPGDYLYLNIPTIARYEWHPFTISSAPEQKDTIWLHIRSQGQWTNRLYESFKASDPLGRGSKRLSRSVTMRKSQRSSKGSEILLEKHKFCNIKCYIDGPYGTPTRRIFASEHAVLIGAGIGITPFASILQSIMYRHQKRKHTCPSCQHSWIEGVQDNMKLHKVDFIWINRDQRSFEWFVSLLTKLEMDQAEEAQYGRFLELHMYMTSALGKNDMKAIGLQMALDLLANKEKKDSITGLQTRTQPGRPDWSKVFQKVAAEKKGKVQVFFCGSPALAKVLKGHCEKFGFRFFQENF
Sequence of Torsin-1A (Homo sapiens) (O14656 whole entry, looked up): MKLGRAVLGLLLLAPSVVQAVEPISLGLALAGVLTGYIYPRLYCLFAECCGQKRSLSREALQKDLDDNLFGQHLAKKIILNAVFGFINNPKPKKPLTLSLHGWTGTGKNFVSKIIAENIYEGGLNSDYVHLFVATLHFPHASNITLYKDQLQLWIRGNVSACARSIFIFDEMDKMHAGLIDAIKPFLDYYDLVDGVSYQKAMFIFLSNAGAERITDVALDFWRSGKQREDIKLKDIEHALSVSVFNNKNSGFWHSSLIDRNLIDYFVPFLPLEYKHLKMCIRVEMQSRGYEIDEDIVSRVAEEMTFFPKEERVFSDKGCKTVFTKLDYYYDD

With `C=CC[C@@H]1C=C[C@H](ON=CC[C@@H]2C=C[C@H](OC(C)=O)[C@@H](COC(C)=O)O2)[C@@H](CO)O1`, the composite z-score in experiment [1] was 0.521; in experiment [6], 1.54; in experiment [7] it was 0.113; in experiment [8] it was -0.161; in experiment [9], 0.259; in [10] it was 0.925. For the same compound, the composite z-score in [12] is 0.455. In addition, the z-score in experiment [2] is 0.0101 (inactive); in [3] it was -0.325 (inactive); in experiment [4], -1.21 (inactive); in [5], -0.66 (inactive); in [11], 0.4 (inactive); in [13], 0.551 (inactive). The z-score in experiment [14] is 0.538 (inactive); in [15], -0.0293 (inactive); in experiment [16], 0.393 (inactive); in experiment [17], 0.166; in experiment [18], -0.893 (inactive); in experiment [19], 0.319 (inactive). In addition, in [20], the z-score came out at 1.03.

Turning to `CCN1C(=O)[C@H]2[C@H]3[C@H](O)[C@H](O)CC(=NOCC=C(C)CCC=C(C)C)[C@@H]3CC[C@H]2C1=O`, the composite z-score in experiment [1] was 0.288; in experiment [6], -0.43; in [7], -0.204; in [8], 2.38; in experiment [9], 0.981; in experiment [10], 2.07. This compound also showed a composite z-score in experiment [12] of -0.22. In addition, the z-score was -2.44 (inactive) in experiment [2]; 0.17 (inactive) in experiment [3]; -0.115 (inactive) in experiment [4]; -0.157 (inactive) in [5]; -1.27 (inactive) in [11]; 1.17 (inactive) in [13]. Further, the z-score in experiment [14] was 0.579 (inactive); in experiment [15], 0.0742 (inactive); in experiment [16], 0.134 (inactive); in experiment [17], -0.23; in experiment [18], 1.56 (inactive); in experiment [19], 0.207 (inactive). In addition, in experiment [20], the z-score was -1.06.

Regarding `CCN1C(=O)[C@H]2[C@H]3[C@H](O)[C@H](O)CC(=NO[C@@H]4O[C@H](CO)[C@@H](O)[C@H](O)[C@H]4O)[C@H]3CC[C@H]2C1=O`, the composite z-score in [1] is 0.534; in experiment [6], 0.473; in experiment [7], -0.0873; in experiment [8], 0.261; in experiment [9] it was 0.577; in experiment [10], 0.47. The compound also came in with a composite z-score in [12] of -0.234. For the same compound, the z-score is -1.31 (inactive) in [2]; 0.427 (inactive) in [3]; 0.246 (inactive) in experiment [4]; 0.322 (inactive) in experiment [5]; -0.462 (inactive) in experiment [11]; -0.875 (inactive) in experiment [13]. For the same compound, the z-score was 0.0108 (inactive) in [14]; -0.677 (inactive) in [15]; 0.109 (inactive) in [16]; -0.218 in [17]; 1.4 (inactive) in experiment [18]; 0.422 (inactive) in experiment [19]. Moreover, in experiment [20], the z-score was -1.28.

As to `CON(C)C(=O)c1nnc2c(n1)[nH]c1ccccc12`, the composite z-score in experiment [1] is 0.0269; in [6] it was 0.153; in [7], -0.101; in [8], 0.275; in [9], 0.333; in experiment [10], 0.928. In addition, the composite z-score in experiment [12] is -0.161. Further, the z-score in experiment [2] is 0.569 (inactive); in [3], 0.555 (inactive); in [4] it was 0.198 (inactive); in [5], 0.275 (inactive); in experiment [11], -0.398 (inactive); in experiment [13] it was 1.61 (inactive). Moreover, the z-score in experiment [14] was 0.235 (inactive); in experiment [15] it was -0.322 (inactive); in experiment [16], 0.0008 (inactive); in experiment [17], -0.133; in experiment [18], 1.04 (inactive); in [19], 0.103 (inactive). Moreover, the z-score in [20] is 0.836.

These data come from PubChem BioAssay.
